What is called % Inhibition is the relative decrease from the control value, in per cent.

The structures appear in SMILES notation. In all, about 13,000 compounds went through this assay and about 3,200 (25%) showed an effect of 50% or more. This is one part of the list.

In the assay the test system is P. falciparum stage V gametocytes. Details: BacTiter-Glo ATP luminescence viability of purified stage V gametocytes in 384-well plates, per cent inhibition versus DMSO. To be noted: 48 h, 5 µM; inhibitor.
Take `CCOc1cc2ncnc(Nc3ccc(OCc4ccccc4F)c(Cl)c3)c2cc1OCC` [TCMDC-131914]: the “% Inhibition” value is listed as 3.797%.

Turning to `COc1ccc(C(=O)Nc2nonc2-c2ccc(OC)c(OC)c2)cc1Cl` [TCMDC-125400], the “% Inhibition” value stood at 30.18%.

Take `CCOc1ccccc1CCNCC1CCN(CC2CCCCC2)CC1` [TCMDC-141347]: the “% Inhibition” value is on record as 95.36%.

For the compound `CC(=O)Nc1cc(C(=O)Nc2cccc(-c3cccc(-c4nc5ccc(C(F)(F)F)cc5[nH]4)c3)c2)ccc1C` [TCMDC-137039], the “% Inhibition” value turned out to be 68.75%.

Turning to `N#Cc1ccc2c(c1)CCN(CCC1CCC(NC(=O)/C=C/c3cccc4ccccc34)CC1)CC2` (stereo not drawn) [TCMDC-139777], the “% Inhibition” value stood at -39.21%.

For `COc1cccc(-c2nn(C)c3sc(C(=O)NCCN4CCN(c5ccccc5F)CC4)cc23)c1` [TCMDC-123585], the “% Inhibition” value is on record as -24.43%.

As to `Cc1ccc(NC(=O)c2ccc3ncccc3c2)cc1OC1CCN(Cc2ccsc2)CC1` [TCMDC-134270], the “% Inhibition” value is 12.12%.

For `CCCCCOc1ccc(C=NNc2nc(-c3ccccc3)cc(=O)[nH]2)cc1` [TCMDC-124237], the “% Inhibition” value is on record as 29.87%.

`O=C(Nc1ccc(Cl)cc1)c1cccc(S(=O)(=O)NC2CCN(CC3CCCCC3)C2)c1` (centres unmarked) [TCMDC-132483]: the “% Inhibition” value is recorded as -5.409%.

Turning to `COc1ccc(-c2ccc(NC(=O)c3ccc(F)cc3)cc2)cc1CNC(C)C` [TCMDC-132515], the “% Inhibition” value is on record as 64.88%.

Regarding `COc1cc(NC(=O)/C=C/c2cc(F)cc(F)c2F)cc(OCCN2CCC(O)(c3ccccc3)CC2)c1` [TCMDC-140936], the “% Inhibition” value is listed as -10.33%.

`C=CCc1ccc(C2CCN(CCCCNC(=O)c3ccc(NC(=O)c4ccc(Cl)cc4)cc3)CC2)cc1` [TCMDC-138355]: the “% Inhibition” value stood at 87.45%.

In the case of `CCOc1ccc(N2C(N)=NC(N)=NC2(C)C)cc1` [TCMDC-124280], the “% Inhibition” value was 3.734%.

Take `O=C(NCC1CCC1)c1cnc(Nc2cccc(Cl)c2)nc1N1CCC1` [TCMDC-135363]: the “% Inhibition” value came out at 5.577%.

With `COc1ccc2c(=O)c3ccc(OC)cc3[nH]c2c1` [TCMDC-132054], the “% Inhibition” value was 37.12%.

Turning to `COc1ccc(NC(=O)/C=C/c2cc(Br)ccc2F)cc1OCCN(C(C)C)C(C)C` [TCMDC-140668], the “% Inhibition” value is -43.25%.

In the case of `N#Cc1ccc2[nH]cc(-c3cn4cc(SC5CCCC5)ccc4n3)c2c1` [TCMDC-134705], the “% Inhibition” value was -50.98%.

On to `COc1cccc(CN2CCCN(Cc3cccc(NC(=O)c4ccc(Cl)c(Cl)c4)c3)CC2)c1` [TCMDC-141830], for which the “% Inhibition” value was found to be 58.26%.

Regarding `COc1cccc(Nc2nc(C)cc(NCc3ccc(-c4c(C)noc4C)cc3)n2)c1` [TCMDC-133451], the “% Inhibition” value is reported as 9.249%.

As for `CCOC(=O)C(=O)N1c2ccc(OCC)cc2-c2c(ssc2=S)C1(C)C` [TCMDC-124090], the “% Inhibition” value is recorded as -28.77%.

In the case of `c1ccc2c(CNc3nc(NCC4CCCCC4)nc4nc[nH]c34)cccc2c1` [TCMDC-131860], the “% Inhibition” value amounted to -36.72%.

With `CS(=O)(=O)c1cccc2sc(N3CCN(C(=O)c4ccc([N+](=O)[O-])o4)CC3)nc12` [TCMDC-124930], the “% Inhibition” value is listed as 105%.

For the compound `CCOc1ccc(C(=O)Nc2cc(Br)c3c(c2)CNCC3)cc1C#N` [TCMDC-139731], the “% Inhibition” value came out at 94.42%.

`CCc1ccc(NC(=O)c2ccc(CN3CCCN(Cc4cccs4)CC3)cc2)cc1` [TCMDC-136447]: the “% Inhibition” value is recorded as -19.53%.

For the compound `N#Cc1ccc(N2CCN(Cc3cccc(-c4ccc(-c5nc6cc(C(F)(F)F)ccc6[nH]5)cc4)c3)CC2)nc1.O=C(O)C(F)(F)F` [TCMDC-133112], the “% Inhibition” value is -19.5%.

For `O=C(Nc1ccc2c(c1)CCC2)c1ccc(CN2CCCN(Cc3cccc(O)c3)CC2)cc1` [TCMDC-136388], the “% Inhibition” value stood at -14.41%.

In the case of `CC(=O)c1ccc(Nc2c(C(N)=O)cnc3cc(-c4c(C)noc4C)ccc23)cc1` [TCMDC-136058], the “% Inhibition” value is given as -8.163%.

In the case of `CNc1ccc(CNCc2ccc(-c3ccc(-c4nc5ccc(F)cc5[nH]4)cc3)cc2)cc1` [TCMDC-132980], the “% Inhibition” value is -78.33%.

As for `CC(C)CNCc1ccc(-c2cccc(CNc3ccc4ncccc4c3)c2)cc1` [TCMDC-140719], the “% Inhibition” value is on record as 58.47%.

With `Fc1ccc(COc2ccc(Nc3ncnc4ccc(I)cc34)cc2Cl)cc1` [TCMDC-138628], the “% Inhibition” value is listed as -1.956%.

For `CN(C)CCNC(=O)c1ccc(-c2cnc3ccc(NCc4ccc(Cl)c(Cl)c4)nn23)cc1` [TCMDC-136678], the “% Inhibition” value worked out at 106.7%.

For the compound `COc1ccccc1NC(=O)OC(COc1ccc(N)cc1)CN1CC=C(c2ccccc2)CC1` (centres unmarked) [TCMDC-136486], the “% Inhibition” value turned out to be 60.38%.

Regarding `COc1cc(Cc2cnc(N)nc2N)ccc1OCc1ccc(-c2csnn2)cc1` [TCMDC-138683], the “% Inhibition” value was -3.694%.

`O=C(Nc1ccc2c(c1)OCO2)c1cc(-c2cccnc2)nc2ccc(Cl)cc12` [TCMDC-125213]: the “% Inhibition” value was determined as -64.78%.

Regarding `CC(C)N1CCC(N(Cc2ccc(-c3ccc(C(F)(F)F)cc3)cc2)C(=O)Cn2c(CCc3cccc(F)c3F)cc(=O)c3ccccc32)CC1` [TCMDC-141141], the “% Inhibition” value amounted to 111.4%.

For `COc1ccc(NS(=O)(=O)c2ccccc2Br)cc1N1CCN(C)CC1` [TCMDC-139092], the “% Inhibition” value is listed as -23.57%.

For the compound `CN1CCN(c2cc(NC(=O)Nc3ccc(-c4ccncc4)c(Cl)c3)ccc2Br)CC1` [TCMDC-139221], the “% Inhibition” value was 36.17%.

On to `CCSc1nc2sc3c(c2c(=O)n1-c1ccccc1)CCN(C)C3` [TCMDC-123852], for which the “% Inhibition” value was 14.1%.

As for `COc1ccc(-c2cc(NCc3ccc(-n4ccnc4)cc3)nc(Nc3ccccc3)n2)cc1` [TCMDC-133466], the “% Inhibition” value turned out to be 0.1166%.

In the case of `CCOc1ccc(CN(CCc2ccc3c(c2)OCO3)Cc2cc(OC)ccc2O)cc1` [TCMDC-125607], the “% Inhibition” value came to 58.7%.

`Cn1cncc1C(=O)Nc1cccc(-c2ccc(-c3nc4ccc(F)cc4[nH]3)cc2)c1` [TCMDC-137059]: the “% Inhibition” value is recorded as -26.92%.

For `CC(C)CC(=O)Nc1cc(=O)[nH]c2nc(-c3ccccc3)nn12` [TCMDC-125475], the “% Inhibition” value was 3.79%.

As to `COc1ccc(-c2ccc(NC(=O)c3cccc(F)c3)cc2)cc1CNC(C)C` [TCMDC-132529], the “% Inhibition” value is recorded as -9.819%.

Turning to `CCCCC(O)c1cc(O)c2c(c1)OC(C)(C)CC2C1=CCN(Cc2ccc3ccccc3c2)CC1` (centres unmarked) [TCMDC-131420], the “% Inhibition” value is -23.67%.

With `O=C(c1cccc(-c2cccc(-c3nc4ccccc4[nH]3)c2)c1)N1CCCCC1CN1CCC(O)C1` (centres unmarked) [TCMDC-132311], the “% Inhibition” value worked out at -3.438%.

In the case of `CN1CCC(N2CCN(Cc3ccc(-c4cccc(-c5nc6ccccc6[nH]5)c4)cc3)CC2)CC1` [TCMDC-133881], the “% Inhibition” value turned out to be 56.17%.

`COc1cc(F)c2ncc(Cl)c([C@H](O)CN3CCC(NCc4ccc5c(n4)NC(=O)CO5)CC3)c2c1` [TCMDC-135487]: the “% Inhibition” value came out at 8.334%.

In the case of `COc1ccc2nccc([C@@H](O)CN3CCC(NCCOc4cccc(F)c4F)CC3)c2c1` [TCMDC-140644], the “% Inhibition” value was 24.45%.

`CCN(CC)CCNC(=O)/C(=C/C=C/c1cc2cc(Cl)c(Cl)cc2[nH]1)OC` [TCMDC-139013]: the “% Inhibition” value is -18.02%.

With `COc1cccc(OC)c1CN1CCC(N(C)CCCCCCCCN2CCC(OC(=O)Nc3ccccc3-c3ccccc3)CC2)CC1` [TCMDC-134684], the “% Inhibition” value was determined as 106.8%.

Consider `Cc1cc(F)ccc1[C@H]1CNCCN1C(=O)N(C)C(C)(C)c1cc(C(F)(F)F)cc(C(F)(F)F)c1` [TCMDC-138568], for which the “% Inhibition” value is recorded as 62.57%.

As for `COc1ccccc1CCNc1nc(C)cc(NCCC(=O)Nc2ccccc2)n1` [TCMDC-134800], the “% Inhibition” value turned out to be 76.83%.

For `CCCC[C@@H](C(=O)NCc1ccccc1C(F)(F)F)N1C(=O)CCC1C(=O)Nc1ccc([N+](=O)[O-])cc1` (some centres unmarked) [TCMDC-141409], the “% Inhibition” value was 20.34%.

As to `CCCCCCCCCN(CCC)C(=O)[C@@H]1OC(C(=O)OC(c2ccccc2)c2ccccc2)=C[C@H](NC(=O)OC(C)(C)C)[C@H]1NC(C)=O` [TCMDC-132020], the “% Inhibition” value was found to be -25.5%.

For the compound `Cc1cccc(NC(=O)c2cnc(N3CCN(c4ccncc4)CC3)c(Cl)c2)c1` [TCMDC-134625], the “% Inhibition” value is listed as 39.85%.

`Clc1ccc(NC(=NCCCCCCCN=C(Nc2ccc(Cl)cc2)Nc2ccc(Cl)cc2)Nc2ccc(Cl)cc2)cc1` [TCMDC-137529]: the “% Inhibition” value amounted to 128.8%.

Take `c1ccc(COc2ccc(Nc3ncnc4ccc(-c5ccc(CN6CCSCC6)o5)cc34)cc2)cc1` [TCMDC-138242]: the “% Inhibition” value is listed as 13.7%.

For the compound `O=C(Nc1cccc(-c2ccc(CN3CCCC3)cc2)c1)c1ccc(F)cc1` [TCMDC-132636], the “% Inhibition” value is -0.2818%.

`COc1ccccc1-c1sccc1C(=O)NC1(c2cc(Cl)cc(Cl)c2)CCCC1` [TCMDC-136461]: the “% Inhibition” value was found to be -44%.

Regarding `Cc1nc(N)nc(N)c1-c1cc(Cl)c(Cl)c(Cl)c1` [TCMDC-137398], the “% Inhibition” value is given as 11.14%.

On to `O=C(NCC1CC1)C1CCN(C(c2ccccc2)c2nc3ccccc3s2)CC1` (stereo not drawn) [TCMDC-135523], for which the “% Inhibition” value is -36.83%.

As to `CCCc1ccc(N2C(N)=NC(N)=NC2(C)C)cc1` [TCMDC-137706], the “% Inhibition” value is given as 5.239%.

Regarding `Cc1cc(N[C@@H](Cc2ccccc2)C(=O)NCCOc2ccccc2)nc(NCCc2ccccc2)n1` [TCMDC-134869], the “% Inhibition” value worked out at 38.23%.

`COc1ccc(C(=O)C2CCN(CCCCNC(=O)c3ccc(NC(=O)c4cc(Cl)cc(Cl)c4)cc3)CC2)cc1` [TCMDC-138228]: the “% Inhibition” value is -14.09%.

In the case of `Fc1cc(Cl)ccc1Nc1ccnc2cc(-c3ccc(CN4CCSCC4)o3)ccc12` [TCMDC-138392], the “% Inhibition” value was found to be 1.462%.

`CC[C@@]1(O)C(=O)OCc2c1cc1n(c2=O)Cc2c-1nc1cc3c(cc1c2CN1CCN(C)CC1)OCCO3` [TCMDC-131875]: the “% Inhibition” value stood at -10.57%.

Regarding `CC(C)Cc1cnc2nc(N)nc(N)c2c1` [TCMDC-137923], the “% Inhibition” value was 48.38%.

Take `N#CC(CC(=O)c1ccc(Cl)cc1)c1cccc(F)c1` (centres unmarked) [TCMDC-123760]: the “% Inhibition” value was 17.52%.

The record behind these values is PMC4552634, “A New Set of Chemical Starting Points with Plasmodium falciparum Transmission-Blocking Potential for Antimalarial Drug Discovery” (PLoS ONE, 2015).
